In general, AC50 refers to the concentration at which the activity in the assay is half-maximal.

Active and inactive are the calls of the source. How the source made its calls: active means hit-call score of the fitted dose curve at least 0.9, where 1 is the maximum; inactive means score below 0.9.

This note sets out measurements from PubChem BioAssay (EPA / NIEHS).

What all share (settings): mRNA level, 48 h; actives raise or lower the signal
Read-out in assay [1]: Alkaline Phosphatase, Placental (ALPP) gene, ALPP (gene 250)
The assay can be described thus: LTEA_HepaRG_ALPP: Life Technologies and Expression Analysis (LTEA) Assay for Alkaline Phosphatase, Placental (ALPP) gene using HepaRG (AID 2283468).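 On AC50: differentiated human HepaRG liver cells in serum-free induction medium.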 In short, it runs like this: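 ALPP transcript level, measured by qRT-PCR and normalized to three housekeeping genes (ACTB, GAPDH, POLR2A), after 48 h dosing of differentiated HepaRG in serum-free induction medium. Top concentration 100 uM with half-log dilutions (8 points, 0.5% DMSO, duplicates); bidirectional fitting relative to DMSO.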

Read-out in assay [2]: Bcl-2 (BAD) gene, BAD (gene 572)
As to the kind of experiment: LTEA_HepaRG_BAD: Life Technologies and Expression Analysis (LTEA) Assay for Bcl-2 (BAD) gene using HepaRG (AID 2283469). In short, it runs like this: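 Read-out: qRT-PCR of BAD mRNA, normalized to three housekeeping genes. Human HepaRG cultures got 48 h chemical exposure in 0.5% DMSO, duplicate eight-point half-log series topping at 100 uM. Gain or loss of signal fitted versus DMSO vehicle.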

Read-out in assay [3]: Bcl-2 (BAX) gene, BAX (gene 581)
The assay can be described thus: LTEA_HepaRG_BAX: Life Technologies and Expression Analysis (LTEA) Assay for Bcl-2 (BAX) gene using HepaRG (AID 2283470). The gist of the method:
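Gene expression measured by Fluidigm qRT-PCR with three housekeeping genes for normalisation. HepaRG cells, plated 48 h beforehand, treated 48 h at up to 100 uM (8-point, half-log) in 0.5% DMSO. Bidirectional fitting versus DMSO.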

Read-out in assay [4]: adenosine kinase (ADK) gene, ADK (gene 132)
The assay can be described thus: LTEA_HepaRG_ADK: Life Technologies and Expression Analysis (LTEA) Assay for adenosine kinase (ADK) gene using HepaRG (AID 2283471). The gist of the method:
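Read-out is ADK transcript level measured by qRT-PCR and normalised to three housekeeping genes. Cells are human HepaRG, dosed for 48 h at up to 100 uM in 0.5% DMSO. Gain or loss of signal is fitted against DMSO controls.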

Read-out in assay [5]: Alpha-fetoprotein (AFP) gene, AFP (gene 174)
As to the kind of experiment: LTEA_HepaRG_AFP: Life Technologies and Expression Analysis (LTEA) Assay for Alpha-fetoprotein (AFP) gene using HepaRG (AID 2283472). The gist of the method:
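AFP transcript measured by TaqMan qRT-PCR with three housekeeping genes for normalization, after 48 h chemical treatment of HepaRG cells (top 100 uM, half-log steps, 0.5% DMSO). Gain or loss fitted against vehicle.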

Read-out in assay [6]: BCL2L11 (gene 10018)
The assay can be described thus: LTEA_HepaRG_BCL2L11: Life Technologies and Expression Analysis (LTEA) Assay for Bcl-2 (BCL2L11) gene using HepaRG (AID 2283473). In short, it runs like this:
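BCL2L11 transcript levels are measured by Fluidigm qRT-PCR, normalized to three housekeeping genes. HepaRG cultures were plated 48 h, then treated 48 h with test chemical (top 100 uM, half-log, 0.5% DMSO vehicle); curves were fitted bidirectionally against DMSO.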

Read-out in assay [7]: Apoptosis regulator Bcl-2 (Homo sapiens) (UniProt P10415)
The assay can be described thus: LTEA_HepaRG_BCL2: Life Technologies and Expression Analysis (LTEA) Assay for Bcl-2 gene using HepaRG (AID 2283475). The gist of the method: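 qRT-PCR of BCL2 transcript, normalized to three housekeeping genes (ACTB, GAPDH, POLR2A), after 48 h chemical exposure of HepaRG cells; concentrations top 100 uM with half-log dilutions, 0.5% DMSO vehicle, duplicates; changes up or down fitted relative to vehicle.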

Read-out in assay [8]: Bcl-2 (BID) gene, BID (gene 637)
As to the kind of experiment: LTEA_HepaRG_BID: Life Technologies and Expression Analysis (LTEA) Assay for Bcl-2 (BID) gene using HepaRG (AID 2283476). The gist of the method:
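Duplicate 48 h treatments of HepaRG cells in serum-free induction medium spanned 100 uM downward in half-log steps, 0.5% DMSO. Transcript change quantified by qRT-PCR against three housekeeping genes, fitted up or down versus DMSO.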

Read-out in assay [9]: Caspase-3 (Homo sapiens) (UniProt P42574)
As to the kind of experiment: LTEA_HepaRG_CASP3: Life Technologies and Expression Analysis (LTEA) Assay for cysteine-aspartic acid protease (CASP3) using HepaRG (AID 2283477). The gist of the method:
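Expression of CASP3 was quantified by TaqMan qRT-PCR against three housekeeping genes (ACTB, GAPDH, POLR2A), bidirectionally versus 0.5% DMSO. HepaRG cultures received compounds in duplicate, top 100 uM with half-log steps, for 48 h in serum-free induction medium.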

Read-out in assay [10]: Cytochrome P450 (CYP24A1), CYP24A1 (gene 1591)
The assay can be described thus: LTEA_HepaRG_CYP24A1: Life Technologies and Expression Analysis (LTEA) Assay for Cytochrome P450 (CYP24A1) using HepaRG (AID 2283478). In short, it runs like this: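 mRNA of CYP24A1 quantified by TaqMan qRT-PCR (ACTB/GAPDH/POLR2A normalization) after 48 h chemical exposure of HepaRG cells, top concentration 100 uM, half-log steps, 0.5% DMSO vehicle, duplicates. Curves fitted bidirectionally against DMSO baseline.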

Read-out in assay [11]: Cytochrome P450 (CYP1A2), CYP1A2 (gene 1544)
As to the kind of experiment: LTEA_HepaRG_CYP1A2: Life Technologies and Expression Analysis (LTEA) Assay for Cytochrome P450 (CYP1A2) using HepaRG (AID 2283479). In short, it runs like this:
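CYP1A2 transcript measured by TaqMan qRT-PCR against three housekeeping genes after 48-hour chemical exposure of HepaRG cells. Eight-point half-log series topping at 100 uM in 0.5% DMSO, duplicates; gain or loss fitted relative to vehicle.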

Read-out in assay [12]: cysteine-aspartic acid protease (CASP8), CASP8 (gene 841)
The assay can be described thus: LTEA_HepaRG_CASP8: Life Technologies and Expression Analysis (LTEA) Assay for cysteine-aspartic acid protease (CASP8) using HepaRG (AID 2283480). In short, it runs like this:
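CASP8 transcript measured by TaqMan qRT-PCR with ACTB/GAPDH/POLR2A normalization, after 48 h chemical exposure of HepaRG cells in serum-free induction medium. Eight concentrations, top 100 uM, half-log steps, 0.5% DMSO vehicle; fits in both directions versus DMSO.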

Read-out in assay [13]: Cytochrome P450 (CYP2B6), CYP2B6 (gene 1555)
As to the kind of experiment: LTEA_HepaRG_CYP2B6: Life Technologies and Expression Analysis (LTEA) Assay for Cytochrome P450 (CYP2B6) using HepaRG (AID 2283481). In short, it runs like this:
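CYP2B6 transcript level quantified by qRT-PCR against three housekeeping genes, fitted bidirectionally relative to DMSO. HepaRG cultures received chemicals for 48 h, 8-point half-log series from 100 uM in 0.5% DMSO, duplicate wells, serum-free induction medium.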

Read-out in assay [14]: Cytochrome P450 2C19 (Homo sapiens) (UniProt P33261)
As to the kind of experiment: LTEA_HepaRG_CYP2C19: Life Technologies and Expression Analysis (LTEA) Assay for CYP2C19 using HepaRG (AID 2283482). In short, it runs like this:
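CYP2C19 transcript levels by qRT-PCR, normalized to three housekeeping genes, in HepaRG cells after 48 h chemical exposure. Eight-point half-log series topping at 100 uM, 0.5% DMSO vehicle. Increases and decreases both fitted against DMSO.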

Read-out in assay [15]: CYP2C8 (gene 1558)
The assay can be described thus: LTEA_HepaRG_CYP2C8: Life Technologies and Expression Analysis (LTEA) Assay for CYP2C8 using HepaRG (AID 2283483). The gist of the method: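 CYP2C8 expression measured by TaqMan qRT-PCR and normalized to three housekeeping genes. HepaRG cultures were treated for 48 h with an eight-point half-log series topping at 100 uM, vehicle 0.5% DMSO, duplicates; fitted both directions against DMSO.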

Read-out in assay [16]: CYP2C9 (gene 1559)
As to the kind of experiment: LTEA_HepaRG_CYP2C9: Life Technologies and Expression Analysis (LTEA) Assay for CYP2C9 using HepaRG (AID 2283484). The gist of the method: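 CYP2C9 transcript level, quantified by TaqMan qRT-PCR against three housekeeping genes, was fitted bidirectionally relative to 0.5% DMSO. HepaRG cultures were treated 48 h, in duplicate, at eight half-log concentrations topping at 100 uM.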

Read-out in assay [17]: CYP2E1 (gene 1571)
As to the kind of experiment: LTEA_HepaRG_CYP2E1: Life Technologies and Expression Analysis (LTEA) Assay for CYP2E1 using HepaRG (AID 2283485). The gist of the method:
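CYP2E1 transcript measured by Fluidigm qRT-PCR against three housekeeping genes in human HepaRG cells treated 48 h (top 100 uM, half-log steps, 0.5% DMSO vehicle). Gain or loss fitted relative to DMSO baseline.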

Read-out in assay [18]: CYP4A11 (gene 1579)
As to the kind of experiment: LTEA_HepaRG_CYP4A11: Life Technologies and Expression Analysis (LTEA) Assay for CYP4A11 using HepaRG (AID 2283486). The gist of the method: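 Readout is CYP4A11 transcript level by qRT-PCR, normalized to three housekeeping genes and fitted bidirectionally against 0.5% DMSO. Human HepaRG cells were treated 48 h, in duplicate, with an 8-point half-log series topping at 100 uM.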

Read-out in assay [19]: Cytochrome P450 3A4 (Homo sapiens) (UniProt P08684)
The assay can be described thus: LTEA_HepaRG_CYP3A4: Life Technologies and Expression Analysis (LTEA) Assay for CYP3A4 using HepaRG (AID 2283487). In short, it runs like this: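 HepaRG, 48 h exposure, 8-pt CRC from 100 uM (half-log), 0.5% DMSO, duplicates; serum-free induction medium. Readout: CYP3A4 mRNA, qRT-PCR, ACTB/GAPDH/POLR2A normalization. Bidirectional fit vs DMSO.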

Chain of Cytochrome P450 2C19 (Homo sapiens) (P33261 whole entry, looked up): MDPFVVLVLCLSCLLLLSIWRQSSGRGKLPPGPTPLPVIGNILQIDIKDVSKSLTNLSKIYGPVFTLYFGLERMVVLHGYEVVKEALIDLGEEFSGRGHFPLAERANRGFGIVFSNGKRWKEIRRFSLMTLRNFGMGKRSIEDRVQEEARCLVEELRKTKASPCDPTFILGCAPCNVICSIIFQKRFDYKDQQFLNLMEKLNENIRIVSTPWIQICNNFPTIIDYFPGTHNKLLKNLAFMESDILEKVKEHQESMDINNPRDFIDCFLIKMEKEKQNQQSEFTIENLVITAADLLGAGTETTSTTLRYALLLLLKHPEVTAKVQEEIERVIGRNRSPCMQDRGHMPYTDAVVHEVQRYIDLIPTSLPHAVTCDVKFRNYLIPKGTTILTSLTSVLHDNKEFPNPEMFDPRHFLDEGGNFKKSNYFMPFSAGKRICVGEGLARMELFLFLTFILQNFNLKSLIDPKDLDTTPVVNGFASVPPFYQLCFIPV
Chain of Caspase-3 (Homo sapiens) (P42574 whole entry, looked up): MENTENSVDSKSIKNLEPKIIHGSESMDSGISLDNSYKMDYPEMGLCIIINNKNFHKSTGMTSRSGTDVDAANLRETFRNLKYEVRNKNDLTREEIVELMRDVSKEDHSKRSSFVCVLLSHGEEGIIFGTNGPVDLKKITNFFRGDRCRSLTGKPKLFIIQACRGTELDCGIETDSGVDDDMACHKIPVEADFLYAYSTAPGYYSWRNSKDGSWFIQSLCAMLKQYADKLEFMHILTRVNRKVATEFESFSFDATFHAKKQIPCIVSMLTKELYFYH
Chain of Cytochrome P450 3A4 (Homo sapiens) (P08684 whole entry, looked up): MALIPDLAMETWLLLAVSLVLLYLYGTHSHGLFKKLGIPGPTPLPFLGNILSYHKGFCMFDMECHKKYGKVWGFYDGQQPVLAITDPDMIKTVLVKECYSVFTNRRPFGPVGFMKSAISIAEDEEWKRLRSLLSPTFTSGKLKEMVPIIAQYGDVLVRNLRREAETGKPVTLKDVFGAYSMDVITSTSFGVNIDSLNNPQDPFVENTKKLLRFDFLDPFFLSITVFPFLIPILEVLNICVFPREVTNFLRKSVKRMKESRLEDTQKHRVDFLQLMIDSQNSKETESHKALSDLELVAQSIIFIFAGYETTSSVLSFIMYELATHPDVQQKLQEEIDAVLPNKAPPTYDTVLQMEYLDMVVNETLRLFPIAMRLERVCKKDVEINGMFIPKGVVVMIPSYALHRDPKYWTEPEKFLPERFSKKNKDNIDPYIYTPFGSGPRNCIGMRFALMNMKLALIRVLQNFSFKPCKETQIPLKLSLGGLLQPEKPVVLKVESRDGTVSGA
Chain of Apoptosis regulator Bcl-2 (Homo sapiens) (P10415 whole entry, looked up): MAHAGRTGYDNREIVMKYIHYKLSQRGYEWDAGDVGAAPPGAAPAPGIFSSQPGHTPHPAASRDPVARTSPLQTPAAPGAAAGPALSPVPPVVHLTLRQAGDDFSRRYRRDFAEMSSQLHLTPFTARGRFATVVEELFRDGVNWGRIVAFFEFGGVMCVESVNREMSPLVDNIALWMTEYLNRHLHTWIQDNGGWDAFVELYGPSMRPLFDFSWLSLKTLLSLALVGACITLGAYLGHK

For the compound `CCc1nn(C)c(C(=O)NCc2ccc(C(C)(C)C)cc2)c1Cl`, the half-maximal activity concentration (AC50) in assay [1] is 0.688 µM (active); in assay [3], 18 µM (active); in assay [4] it was 35.8 µM (active); in [5], 0.965 µM (active); in [6] it was 0.636 µM (active); in assay [7], 0.822 µM (active). Further, the AC50 in assay [8] was 50 µM (active); in assay [9], 16.1 µM (active); in assay [11], 0.866 µM (active); in [12] it was 35.8 µM (active); in assay [13] it was 0.346 µM (active); in assay [14], 20.7 µM (active). In addition, the half-maximal activity concentration (AC50) in [15] was 0.414 µM (active); in assay [16], 5.99 µM (active); in assay [17], 0.507 µM (active); in [18], 0.393 µM (active); in assay [19], 13.3 µM (active). Further, the compound was classed as inactive in assay [2] and in [10].
Regarding `COc1nc(NC(C)C)nc(NC(C)C)n1`, the compound was classed as inactive in assay [1], in assay [2], in assay [3], in assay [4], in [5] and in assay [6]. Also, the result in assay [7], in [8], in [9], in [10], in assay [12] and in assay [15] was inactive. Also, the compound was classed as inactive in [16] and in assay [18]. Besides, the AC50 is 44.9 µM (active) in assay [11]; 6.01 µM (active) in assay [13]; 9.99 µM (active) in assay [14]; 37 µM (active) in assay [17]; 7.19 µM (active) in [19].
With `CCNc1nc(Cl)nc(NC(C)C)n1`, the compound was called inactive in [1], in [2], in [3], in assay [4], in assay [5] and in assay [6]. Moreover, the call in [7], in assay [8], in assay [9], in assay [10], in assay [12] and in assay [16] was inactive. In addition, the half-maximal activity concentration (AC50) was 50 µM (active) in assay [11]; 2.34 µM (active) in assay [13]; 15.2 µM (active) in assay [14]; 31.5 µM (active) in [15]; 16.6 µM (active) in [17]; 50 µM (active) in [18]. In addition, the AC50 in [19] is 15.7 µM (active).
